Key:
[1] = tested on: Human papillomavirus type 1a protein E7 (residues 44-93); assay: small molecules binding HPV E7 44-93 – biochemical, small-molecule microarray, residues 44-93, 635 nm fluorescence, primary screen (AID 1108); conditions: fluorescence 635 nm, higher = more signal;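 also: E7 fragment applied at 1 µg/mL in TBST for 1 h at 4 C; score combines spot fluorescence with its signal to noise ratio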
[2] = hepatitis C replication reporter changes, two-sided – Huh7 cells, luciferase reporter, HCV replication inhibitor project, primary screen (AID 1109); conditions: Huh7 HCV replicon luciferase reporter, 48 h; higher = more signal;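 also: huh7 hepatoma cells harbouring a luciferase neomycin HCV replicon reporter; luciferase luminescence as measure of HCV replicon replication; test concentration not given here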
[3] = target: Left-right determination factor 2 (Homo sapiens) (UniProt O00292); assay: small molecules binding LEFTY2 protein – biochemical, small-molecule microarray, 635 nm fluorescence scan, primary screen (AID 1110); conditions: higher = more signal
Sequence of Left-right determination factor 2 (Homo sapiens) (O00292 whole entry, looked up): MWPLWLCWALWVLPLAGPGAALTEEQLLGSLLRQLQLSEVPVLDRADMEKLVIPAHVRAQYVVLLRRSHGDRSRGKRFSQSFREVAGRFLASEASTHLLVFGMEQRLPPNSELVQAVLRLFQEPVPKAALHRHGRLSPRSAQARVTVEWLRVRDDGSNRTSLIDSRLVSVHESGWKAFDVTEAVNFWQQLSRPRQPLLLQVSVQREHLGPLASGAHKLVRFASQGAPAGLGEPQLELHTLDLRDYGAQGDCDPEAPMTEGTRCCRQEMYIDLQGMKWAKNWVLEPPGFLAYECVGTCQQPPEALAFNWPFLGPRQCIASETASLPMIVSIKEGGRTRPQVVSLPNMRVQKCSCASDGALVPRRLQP

[4] = target: Calmodulin-1 (Homo sapiens) (UniProt P0DP23); assay: small molecules binding calmodulin-1 with EGTA – biochemical, small-molecule microarray, Cy5-labelled CALM1, profiling panel (AID 1111); conditions: Cy5-CALM1 binding fluorescence, higher = more signal;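 also: labelled calmodulin applied in Tris saline Tween buffer holding calcium plus EGTA and DTT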
[5] = target: Calmodulin-1 (Homo sapiens) (UniProt P0DP23); assay: small molecules binding Ca-loaded calmodulin-1 – biochemical, small-molecule microarray, Cy5-labelled CALM1, plus calcium, artefact control for SMM control-protein annotation, profiling panel (AID 1112); conditions: Cy5-CALM1 binding fluorescence, higher = more signal;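 also: score merges spot fluorescence with signal to noise from triplicate slides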
[6] = probe aWnt5a binding to arrayed compounds – biochemical, biotinylated probe, 635/667 nm fluorescence, primary screen (AID 1113); conditions: small-molecule microarray, higher = more signal;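 also: score merges 667 nm fluorescence intensity with signal-to-noise per printed feature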
[7] = probe aShh binding to arrayed compounds – biochemical, biotinylated probe, 635/667 nm fluorescence, primary screen (AID 1114); conditions: small-molecule microarray, higher = more signal;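 also: probe is biotin-labelled aShh protein from a stem cell growth factor screen; measures binding of labelled protein to compounds printed on the slide; score merges feature fluorescence at 667 nm with signal-to-noise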
[8] = probe aNog binding to arrayed compounds – biochemical, biotinylated probe, 635/667 nm fluorescence, primary screen (AID 1115); conditions: small-molecule microarray, higher = more signal;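 also: probe is biotinylated aNog protein used at 0.15 µg/mL for 1 h at 4 C; z-score combines 667 nm fluorescence of each spot with its signal to noise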
[9] = target: Torsin-1A-interacting protein 1 (Homo sapiens) (UniProt Q5JTV8); assay: compound microarray binding of lysate hLAP1 – cell lysate, small-molecule microarray, COS7 lysate, 635/667 nm fluorescence, primary screen (AID 1116); conditions: 635 nm fluorescence, higher = more signal
Sequence of Torsin-1A-interacting protein 1 (Homo sapiens) (Q5JTV8 whole entry, looked up): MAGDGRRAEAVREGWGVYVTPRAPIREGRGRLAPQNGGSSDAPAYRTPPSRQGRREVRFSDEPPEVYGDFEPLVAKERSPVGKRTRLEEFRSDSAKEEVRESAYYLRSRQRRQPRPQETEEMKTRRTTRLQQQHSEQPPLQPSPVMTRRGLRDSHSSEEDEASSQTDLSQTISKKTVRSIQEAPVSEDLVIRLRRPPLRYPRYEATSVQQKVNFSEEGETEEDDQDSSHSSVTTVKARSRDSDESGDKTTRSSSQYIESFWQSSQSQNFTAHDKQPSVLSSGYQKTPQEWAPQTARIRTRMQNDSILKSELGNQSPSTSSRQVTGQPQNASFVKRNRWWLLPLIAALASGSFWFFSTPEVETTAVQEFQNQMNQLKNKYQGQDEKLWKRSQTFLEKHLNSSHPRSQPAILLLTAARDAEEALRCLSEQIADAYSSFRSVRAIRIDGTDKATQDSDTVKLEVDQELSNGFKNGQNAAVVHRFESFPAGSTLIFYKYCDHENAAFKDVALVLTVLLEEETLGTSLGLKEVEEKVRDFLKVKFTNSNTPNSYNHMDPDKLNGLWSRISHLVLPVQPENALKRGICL

[10] = target: Alpha-bungarotoxin (Bungarus multicinctus) (UniProt P60615); assay: compounds binding labelled alpha-BTX control protein – biochemical, small-molecule microarray, Alexa647 label, 635/667 nm fluorescence, artefact control for SMM control protein annotation, profiling panel (AID 1117); conditions: alpha-BTX-A647 binding fluorescence, higher = more signal
Sequence of Alpha-bungarotoxin (Bungarus multicinctus) (P60615 whole entry, looked up): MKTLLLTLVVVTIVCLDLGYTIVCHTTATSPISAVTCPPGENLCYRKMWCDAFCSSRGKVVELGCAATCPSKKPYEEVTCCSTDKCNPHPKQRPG

COCCn1c(C(=O)N2CCCC2)cc2c1C[C@H]1CN(C(=O)c3ccccc3)[C@@](Cc3ccccc3)(C(=O)OC)[C@@H]21
composite z-score [1]: 1.51
z-score [2]: -0.976
composite z-score [3]: 0.222
composite z-score [4]: 1.89
composite z-score [5]: 0.808
composite z-score [6]: 0.869
composite z-score [7]: 1.3
composite z-score [8]: 2.73
composite z-score [9]: 1.12
composite z-score [10]: 0.253

NC(=O)N1C(=O)C2C(C1=O)C1C=C(CCCO)C2C(c2ccc(CN3CCCC3)cc2)N1Cc1cccc(OC(F)(F)F)c1 (stereo not given)
composite z-score [1]: 0.433
z-score [2]: -3.48
composite z-score [3]: 0.565
composite z-score [4]: 0.011
composite z-score [5]: -0.202
composite z-score [6]: -0.104
composite z-score [7]: 0.296
composite z-score [8]: 0.429
composite z-score [9]: -0.226
composite z-score [10]: 0.546

COCCOC(=O)N1C(=O)[C@@]2(c3cc(C#CCCO)ccc31)[C@H](c1ccccc1OCCO)N1[C@H](c3ccccc3)[C@H](c3ccccc3)OC(=O)[C@H]1[C@@H]2C(=O)N1CCc2cc(OC)c(OC)cc2C1
composite z-score [1]: 1.42
z-score [2]: -1.36
composite z-score [3]: 0.507
composite z-score [4]: 1.07
composite z-score [5]: 0.0615
composite z-score [6]: -0.0882
composite z-score [7]: -0.0119
composite z-score [8]: -0.0331
composite z-score [9]: 1.52
composite z-score [10]: 1.49

C=C(CCCC)/C(=C/C[C@H](OC(C)=O)c1cccc(OCCO)c1)c1cc(C(=O)OC)ccc1OC
composite z-score [1]: -0.323
z-score [2]: -1.95
composite z-score [3]: -0.277
composite z-score [4]: -0.343
composite z-score [5]: -1.12
composite z-score [6]: -0.0721
composite z-score [7]: 0.0062
composite z-score [8]: 0.257
composite z-score [9]: 0.455
composite z-score [10]: -0.0712

CN(C)CCCCNC(=O)[C@H]1C[C@H]2C(=O)N[C@@H](Cc3ccccc3)C(=O)N2[C@H]1c1cccc(OCCO)c1
composite z-score [1]: -1.49
z-score [2]: -0.251
composite z-score [3]: 0.0071
composite z-score [4]: -0.545
composite z-score [5]: 0.0005
composite z-score [6]: -0.217
composite z-score [7]: 0.251
composite z-score [8]: -0.338
composite z-score [9]: 0.0886
composite z-score [10]: 0.336

C/C=C/CN(C(=O)C#Cc1ccccc1)[C@H](CO[Si](C)(C)C(C)(C)C)c1ccccc1
composite z-score [1]: 0.0833
z-score [2]: -0.944
composite z-score [3]: -0.594
composite z-score [4]: -0.855
composite z-score [5]: -1.76
composite z-score [6]: -0.286
composite z-score [7]: -0.372
composite z-score [8]: -0.338
composite z-score [9]: -0.721
composite z-score [10]: -2.16

C=CCC(OC(C)=O)[C@@H]1[C@@H](N(Cc2cc3ccccc3o2)C(=O)c2ccc(-c3ccccc3)cc2)c2cc(OCCCO)ccc2N1C(=O)c1ccc2ccccc2n1 (stereo not given in full)
composite z-score [1]: 0.061
z-score [2]: 0.104
composite z-score [3]: 0.163
composite z-score [4]: -0.12
composite z-score [5]: 0.898
composite z-score [6]: 0.107
composite z-score [7]: -0.124
composite z-score [8]: -0.961
composite z-score [9]: 0.554
composite z-score [10]: 0.113

CC(C)C[C@@H]1NC(=O)[C@@]23C(=O)N[C@@H](Cc4ccccc4)C2[C@H](C)[C@@]2(C)O[C@H]2C3/C=C/C/C=C\CNC(=O)[C@@H](CC(C)C)NC1=O (stereo not given in full)
composite z-score [1]: 0.741
z-score [2]: 0.052
composite z-score [3]: 0.567
composite z-score [4]: -0.475
composite z-score [5]: -0.674
composite z-score [6]: -0.101
composite z-score [7]: -0.238
composite z-score [8]: -0.35
composite z-score [9]: 0.403
composite z-score [10]: 0.322

CCCC=C(CCC)[C@@H](NC(=O)c1ccccc1)c1ccc(C(=O)OC)cc1
composite z-score [1]: 0.882
z-score [2]: -1.32
composite z-score [3]: 0.898
composite z-score [4]: -0.271
composite z-score [5]: -0.52
composite z-score [6]: 0.732
composite z-score [7]: 0.318
composite z-score [8]: 1.71
composite z-score [9]: -0.171
composite z-score [10]: 0.303

COC(=O)c1c(CC[C@@H](CO)NC(=O)N[C@@H](Cc2ccccc2)Cn2cc(-c3cncn3C)nn2)oc(C(C)=O)c1C(=O)OC
composite z-score [1]: 1.47
z-score [2]: -0.594
composite z-score [3]: -0.338
composite z-score [4]: 0.162
composite z-score [5]: -0.329
composite z-score [6]: -0.124
composite z-score [7]: -0.0866
composite z-score [8]: -0.394
composite z-score [9]: 1.62
composite z-score [10]: 0.581

COc1ccc(CCNC(=O)[C@@]2(C)c3ccccc3C(=O)N(Cc3cc(C(F)(F)F)cc(C(F)(F)F)c3)[C@H]2c2ccc(CO)cc2)cc1
composite z-score [1]: 1.28
z-score [2]: -2.25
composite z-score [3]: 0.0779
composite z-score [4]: 1.33
composite z-score [5]: -0.228
composite z-score [6]: -0.152
composite z-score [7]: -0.0669
composite z-score [8]: 0.242
composite z-score [9]: 0.548
composite z-score [10]: -0.183

COc1cccc(C[C@H]2C[C@@H](CO[Si](C(C)C)(C(C)C)C(C)C)N3C(=O)[C@@]4(C(C)=O)O[C@@]23[C@@H]2C(=O)N(C)C(=O)[C@@H]24)c1
composite z-score [1]: 1.04
z-score [2]: -2.81
composite z-score [3]: 0.901
composite z-score [4]: 0.05
composite z-score [5]: -0.587
composite z-score [6]: -0.0364
composite z-score [7]: 0.131
composite z-score [8]: 0.0974
composite z-score [9]: 0.272
composite z-score [10]: -0.378

CCC(CC)C(O)C1C=CC2C(=O)N(C)C(=O)C2N1N1CCCCC1 (stereo not given)
composite z-score [1]: 1.43
z-score [2]: -0.481
composite z-score [3]: 0.692
composite z-score [4]: 1.68
composite z-score [5]: -0.263
composite z-score [6]: 0.0229
composite z-score [7]: 0.0381
composite z-score [8]: 1.57
composite z-score [9]: 0.103
composite z-score [10]: 1.2

COC(=O)[C@@]1(CCS(=O)(=O)c2ccccc2)N=C(c2ccc(OCCCO)cc2)O[C@H]1c1ccccc1N=[N+]=[N-]
composite z-score [1]: 1.38
z-score [2]: -1.83
composite z-score [3]: 0.406
composite z-score [4]: 1.29
composite z-score [5]: 0.383
composite z-score [6]: -0.0455
composite z-score [7]: -0.0904
composite z-score [8]: 0.424
composite z-score [9]: 0.861
composite z-score [10]: 2.23

CC(C)(C)OC(=O)CC[C@]1(C(N)=O)N=C(c2ccc(OCCCO)cc2)O[C@H]1c1ccccc1CN=[N+]=[N-]
composite z-score [1]: 0.6
z-score [2]: 1.46
composite z-score [3]: -0.63
composite z-score [4]: 2.67
composite z-score [5]: 1.73
composite z-score [6]: -0.096
composite z-score [7]: 0.84
composite z-score [8]: -0.143
composite z-score [9]: 2.26
composite z-score [10]: 1.46

COCCCNC(=O)[C@@]1(Sc2ccc(C)cc2)CC(=O)N(C2CCCCC2)[C@@H]1c1ccc(CO)cc1I
composite z-score [1]: 1.01
z-score [2]: -2.63
composite z-score [3]: 0.816
composite z-score [4]: 0.99
composite z-score [5]: 0.565
composite z-score [6]: -0.0853
composite z-score [7]: -0.0362
composite z-score [8]: -0.631
composite z-score [9]: 1.34
composite z-score [10]: 1.99

COC(=O)[C@@]1(Cc2ccc(F)cc2)[C@H]2c3cc(C(=O)N(C)C)n(CCO)c3C[C@H]2CN1C(=O)c1ccccc1
composite z-score [1]: -0.0095
z-score [2]: -0.896
composite z-score [3]: -0.388
composite z-score [4]: 0.987
composite z-score [5]: 0.322
composite z-score [6]: -0.0271
composite z-score [7]: 0.494
composite z-score [8]: 1.33
composite z-score [9]: 1.47
composite z-score [10]: -0.148

From PubChem BioAssay
